Gal4-VP16 FLuc = Gal4-VP16 reporter inhibition counter-screen; Drosophila S2 Gal4-VP16 UAS-luciferase, luminescence, 20 h; 310,000 tested, 3.5% active; Potency, µM (series often up to 53.6 µM), without a hit: top-dose activity, negative = inhibition, actives largely listed as inhibitors;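 also: Gal4-VP16 expression switched on by copper sulfate through the metallothionein promoter; potency is read from the fitted curve at half-maximal effect; % is scaled to controls: 0 for no effect and ±100 for the full control effect; nearly all actives have a fitted effect of over 50% in size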
IL-1B inflam inh = inflammasome signaling inhibition, IL-1 beta readout | activity change, % at 57.5 µM | THP-1 LPS/ATP IL-1B secretion, AlphaLISA, 16 h; stronger effect = lower value | 360,000 tested, 4.7% active; in the data active = activity change below about -50%; inconclusive = mostly about -30% to -49%; also: % is scaled to controls: 0 for no effect and ±100 for the full control effect
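Secreted IL-1B measured by AlphaLISA bead assay after 16 h compound exposure of THP-1 cells; compounds (final up to 57.5 uM) added 1 h before LPS (250 ng/mL) and ATP (1.25 mM) stimulation; lower signal means less secretion.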
MCF10A rerep = inducers of DNA re-replication in MCF 10A breast cells; Potency, µM (series often up to 46.1 µM), inactives show at the highest dose activity, positive = re-replication, hits mostly activators; AID 624296; MCF 10A DNA re-replication, Hoechst nuclear intensity, 48 h; 350,000 tested, 2.9% active; also: potency is read from the fitted curve at half-maximal effect; % of control where 0% means no effect; nearly all actives have a fitted effect of over 50% in size
RORg inh = ROR gamma (mouse) transcription inhibition; Drosophila S2 Gal4-RORgamma UAS-luciferase reporter, 20 h; Potency, µM (series often up to 53.6 µM), inactives show at the top dose activity change, negative = inhibition, usual class: inhibitors; 310,000 tested, 5.4% active; AID 2551; also: potency is read from the fitted curve at half-maximal effect; % is scaled to controls: 0 for no effect and ±100 for the full control effect; nearly all actives have a fitted effect of over 60% in size
Target sequence (P51450 whole entry, looked up, the tested form may be a part): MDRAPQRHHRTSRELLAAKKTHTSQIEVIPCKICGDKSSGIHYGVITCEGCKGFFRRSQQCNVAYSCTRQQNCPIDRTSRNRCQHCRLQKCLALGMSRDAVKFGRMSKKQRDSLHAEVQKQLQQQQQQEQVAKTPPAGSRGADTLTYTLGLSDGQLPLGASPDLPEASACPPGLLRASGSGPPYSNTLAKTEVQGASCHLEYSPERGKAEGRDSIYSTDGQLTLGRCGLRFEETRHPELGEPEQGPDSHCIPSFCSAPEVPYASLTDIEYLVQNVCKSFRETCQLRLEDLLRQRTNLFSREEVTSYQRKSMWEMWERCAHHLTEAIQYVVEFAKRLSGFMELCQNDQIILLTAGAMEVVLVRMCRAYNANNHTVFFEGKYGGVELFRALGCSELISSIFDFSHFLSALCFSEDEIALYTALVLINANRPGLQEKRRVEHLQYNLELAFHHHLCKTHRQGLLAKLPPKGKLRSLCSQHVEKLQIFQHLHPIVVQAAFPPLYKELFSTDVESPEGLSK
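In this cell-based reporter format, copper sulfate (700 uM final) drives Gal4–ROR gamma fusion expression from a metallothionein promoter in Drosophila Schneider cells; compounds preincubated 1 hr, reporter read after 20 hr at ambient temperature.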
SW480 rereplic = DNA re-replication induction in SW480 cells; SW480 DNA re-replication, Hoechst DNA content imaging, 48 h; Potency, µM (titrated, usually from 46.1 µM), inactives show top-dose re-replication activation, usual class: activators; 340,000 tested, 1.8% active; AID 624297; also: potency is read from the fitted curve at half-maximal effect; % of control where 0% means no effect; nearly all actives have a fitted effect of over 55% in size
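Per well, 250 cells were exposed to pinned compound for 48 hr. Nuclear DNA was visualised with Hoechst (40 min, 37 C) and total object intensity recorded by fluorescence scanning.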
Active calls of the source: *. The list is not random: actives were taken first. Their share in the collection is about 11%. Unless noted, calls follow the shape of the dose curve; as a rule, active = well fitted curve in the direction sought with a large enough effect; inconclusive = small, poorly fitted or top-dose-only effect, or another doubt; inactive = no such curve, though single readings can be large; an effect the other way counts as inactive or inconclusive.

Results for N/C(=N\S(=O)(=O)c1cccs1)c1ccccc1 ?
Gal4-VP16 FLuc: 5.2%; IL-1B inflam inh: -14.7; MCF10A rerep: -1.1%; RORg inh: 15.2%; SW480 rereplic: -1.6%

Results for COCc1cc(C)nc2sc(C(=O)Nc3nccs3)c(N)c12 ?
Gal4-VP16 FLuc: 5.7%; IL-1B inflam inh: inconclusive; MCF10A rerep: 16.4µM*; RORg inh: inconclusive; SW480 rereplic: 0.2%

Results for COc1ccc(N=C2C(=O)Nc3ccccc32)cc1 ?
Gal4-VP16 FLuc: -7.5%; IL-1B inflam inh: 7.8; MCF10A rerep: 22.8%; RORg inh: 8.3%; SW480 rereplic: inconclusive

What do the screens show for `CC1=C(C)/C(=N\OS(=O)(=O)c2ccccc2)C=CC1=O`?
Gal4-VP16 FLuc: 2.51µM*; IL-1B inflam inh: -120.6*; MCF10A rerep: inconclusive; RORg inh: 2.51µM*; SW480 rereplic: 10µM*

What do the screens show for `COc1ccc(CNc2ncnc3ccc(-c4ccc5c(c4)OCO5)cc23)c(OC)c1`?
Gal4-VP16 FLuc: 1.8%; RORg inh: inconclusive

How did COC(=O)[C@]1(C)N[C@H](CN(C)C(=O)c2ccccc2)[C@@H]2C(=O)N(Cc3ccccc3)C(=O)[C@@H]21 do in these assays?
IL-1B inflam inh: 24.9; MCF10A rerep: -2.5%; SW480 rereplic: inconclusive

Results for Oc1ccc(-c2nc3ccccn3c2NCc2ccc3c(c2)OCO3)cc1 ?
Gal4-VP16 FLuc: 18.5%; IL-1B inflam inh: -16.1; MCF10A rerep: -6.0%; RORg inh: 16.4%; SW480 rereplic: -2.2%

How did CN1/C(=C\C(=O)COC(=O)CN2C(=O)C3CC=CCC3C2=O)C(C)(C)c2ccccc21 (configuration not stated) do in these assays?
Gal4-VP16 FLuc: 4.47µM*; IL-1B inflam inh: 58.7; MCF10A rerep: inconclusive; RORg inh: inconclusive; SW480 rereplic: -0.5%

What do the screens show for `CC1CCCN(C(=O)COc2ccc(NC(=O)c3cccs3)cc2)C1` (configuration not stated)?
Gal4-VP16 FLuc: 5.5%; IL-1B inflam inh: -56.5*; MCF10A rerep: -6.0%; RORg inh: 24.8%; SW480 rereplic: -3.6%

How did CCOC(=O)C1=C(C)OC(=Cc2ccc(OC)cc2)C1=O do in these assays?
IL-1B inflam inh: 11.3

What do the screens show for `COc1ccccc1C=C1CCc2ccccc2C1=O`?
IL-1B inflam inh: -7.2

What do the screens show for `Nc1nonc1C(=O)N/N=C/c1cc(Br)ccc1O`?
Gal4-VP16 FLuc: -0.4%; IL-1B inflam inh: 187.5; MCF10A rerep: -16.3%; RORg inh: -2.2%; SW480 rereplic: -5.7%

How did COc1ccc(Nc2nc(CN3CCOCC3)nc3sc4c(c23)CCC(C)C4)cc1OC (configuration not stated) do in these assays?
Gal4-VP16 FLuc: -8.0%; MCF10A rerep: inconclusive; RORg inh: -4.1%; SW480 rereplic: inconclusive

Results for CC[C@@H]1C(c2ccccc2)=NN(c2ccccc2)[C@H]1C(=O)N1CCOC1=O ?
Gal4-VP16 FLuc: 8.6%; IL-1B inflam inh: 4.8; MCF10A rerep: 23.1µM*; RORg inh: 35.5%; SW480 rereplic: 9.8%

What do the screens show for `COc1ccccc1N1CCN(C(=O)c2cc(S(=O)(=O)N3CCOCC3)ccc2C)CC1`?
IL-1B inflam inh: -1.7; MCF10A rerep: -0.1%; SW480 rereplic: 1.1%

What do the screens show for `COc1cc(N)ccc1NC(=O)c1cccs1`?
Gal4-VP16 FLuc: inconclusive; IL-1B inflam inh: -20.1; MCF10A rerep: -0.2%; RORg inh: inconclusive; SW480 rereplic: -0.4%

Results for CCSC1=C(C#N)C2(CCCCC2)C(C#N)=C(N)N1 ?
Gal4-VP16 FLuc: -6.9%; IL-1B inflam inh: 5.5; MCF10A rerep: 3.3%; RORg inh: 1.8%; SW480 rereplic: -5.8%

What do the screens show for `COC(=O)c1ccc(N2CCN(c3ccccc3)CC2)c(N)c1`?
Gal4-VP16 FLuc: 14.5%; IL-1B inflam inh: 7.3; MCF10A rerep: 4.2%; RORg inh: 10.1%; SW480 rereplic: 0.7%

What do the screens show for `COc1ccc(/C(C)=N/OCC(=O)Nc2nc3ccccc3s2)cc1`?
Gal4-VP16 FLuc: 16.1%; IL-1B inflam inh: -1.0; MCF10A rerep: 8.0%; RORg inh: -6.6%; SW480 rereplic: 2.6%

How did Cc1ccccc1OCC(=O)N/N=C/c1ccncc1 do in these assays?
Gal4-VP16 FLuc: inconclusive; IL-1B inflam inh: 21.0; MCF10A rerep: 2.1%; RORg inh: 6.8%; SW480 rereplic: -8.3%

What do the screens show for `Oc1c(C=C2N=c3ccccc3=N2)sc(=S)n1-c1ccc(F)cc1`?
Gal4-VP16 FLuc: 12.6µM*; IL-1B inflam inh: -3.4; MCF10A rerep: 0.2%; RORg inh: inconclusive; SW480 rereplic: -0.7%

How did O=C(CCCN1C(=O)/C(=C/c2cccs2)SC1=S)NNC(=O)c1ccncc1 do in these assays?
Gal4-VP16 FLuc: -23.8%; IL-1B inflam inh: 0.0; MCF10A rerep: 1.7%; RORg inh: -20.2%; SW480 rereplic: -3.1%

What do the screens show for `CCCCOc1ccc(S(=O)(=O)Nc2cccnc2)cc1`?
Gal4-VP16 FLuc: 11.2µM*; IL-1B inflam inh: -17.0; MCF10A rerep: -5.4%; RORg inh: -31.2%; SW480 rereplic: -1.8%

Results for CCCCC(=O)NC(Nc1sc2c(c1C(N)=O)CCCC2)(C(=O)OCC)C(F)(F)F (configuration not stated) ?
Gal4-VP16 FLuc: -6.4%; IL-1B inflam inh: -5.1; MCF10A rerep: -8.9%; RORg inh: -0.5%; SW480 rereplic: 2.91µM*

How did O=P(c1ccccc1)(c1ccccc1)C(c1ccco1)N1CCOCC1 (configuration not stated) do in these assays?
Gal4-VP16 FLuc: 4.8%; IL-1B inflam inh: -3.2; MCF10A rerep: -1.0%; RORg inh: 2.24µM*; SW480 rereplic: 0.2%

How did CCc1cc(SC#N)ccc1N do in these assays?
Gal4-VP16 FLuc: inconclusive; IL-1B inflam inh: -102.3*; MCF10A rerep: 14.7%; RORg inh: inconclusive; SW480 rereplic: 3.3%

How did COc1cccc(Nc2ncc3nc(-c4ccccc4)c(=O)n(C)c3n2)c1 do in these assays?
Gal4-VP16 FLuc: 4.3%; RORg inh: -7.4%

How did Cc1ccc(S(=O)(=O)Nc2ccccc2/C=N/c2nc3ccccc3n2C)cc1 do in these assays?
Gal4-VP16 FLuc: -29.8%; IL-1B inflam inh: -9.1; MCF10A rerep: 13µM*; RORg inh: -20.9%; SW480 rereplic: 5.0%

How did CC1C(=O)N(Cc2cn(CCC3OCCCO3)nn2)CCS(=O)(=O)N1Cc1ccc(-c2ccc(Cl)cc2)cc1 (configuration not stated) do in these assays?
IL-1B inflam inh: -7.4

Results for CCN(CC)Cc1nc2c(c(=O)[nH]1)C(CC)(CC)Cc1ccccc1-2 ?
Gal4-VP16 FLuc: 5.01µM*; IL-1B inflam inh: -7.0; MCF10A rerep: 12.8%; RORg inh: 1.58µM*; SW480 rereplic: -0.7%

How did COC(=O)N(C)C[C@H]1OCc2cnnn2CCCC(=O)N([C@@H](C)CO)C[C@H]1C do in these assays?
IL-1B inflam inh: -6.4

Bioassay records: PubChem, National Center for Advancing Translational Sciences (NCATS)
